Results on 20 compounds are retold here after PubChem BioAssay (EPA / NIEHS).

Assay [1] can be described thus: CCTE_Shafer_MEA_acute_spike_number: CCTE's Neural Acute Assay for Total Number of Spikes, Shafer Lab (AID 2284008).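 As to AC50: curve fitted for decrease in spike count so AC50 reflects inhibitors.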 The gist of the method:
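Total spike count from 40 min recordings before and during compound exposure (0.03-40 uM), given as per-well percent change. Cortical cultures from rat, DIV 13 or 15, 37 C; adaptive detection threshold 8x rms noise.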

Assay [2] is described as follows: CCTE_Shafer_MEA_acute_firing_rate_mean: CCTE's Neural Acute Assay for Mean Firing Rate, Shafer Lab (AID 2284009).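 Also: analyzed for loss of signal so actives lower firing rate relative to DMSO.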 The gist of the method:
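Spontaneous spiking of primary rat cortical networks, DIV 13/15, 37 C. Compound 0.03-40 uM, n ≥3 wells; 40 min baseline vs 40 min treated. Endpoint fitted in loss-of-signal direction against DMSO.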

The nature of assay [3]: CCTE_Harrill_HTTr_Viability_MCF7: CCTE's 6-hour Cell Viability Assessment for the High-Throughput Transcriptomics (HTTr) Platform, in MCF-7 cells cultured in DMEM + 10% fetal bovine serum, Harrill Lab (AID 2284010). The essentials:
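PI exclusion, high-content imaging; 8-pt dilution series, 6 h exposure; bidirectional fit vs DMSO (neg. ctrl/baseline); gain of signal = loss of membrane integrity.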

A short description of assay [4]: CCTE_Harrill_HTTr_Apoptosis_MCF7: CCTE's 6-hour Apoptosis Assessment for the High-Throughput Transcriptomics (HTTr) Platform, in MCF-7 cells cultured in DMEM + 10% fetal bovine serum, Harrill Lab (AID 2284011). The gist of the method:
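High-content imaging of CellEvent Caspase 3/7 Green signal follows a six-hour exposure, with eight concentrations per chemical. MCF-7 cells grown in DMEM plus 10% fetal bovine serum; activity fitted in both directions against DMSO.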

The nature of assay [5]: CCTE_Shafer_MEA_acute_burst_number: CCTE's Neural Acute Assay for Single-Electrode Bursts, Shafer Lab (AID 2284013). The essentials: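 Burst totals were derived with adaptive spike detection (8x rms threshold) on filtered signals from rat cortical cultures; change relative to pre-treatment baseline after 40-min compound exposure (0.03-40 uM) was fitted in the negative direction against DMSO.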

Assay [6] in a line: CCTE_Shafer_MEA_acute_burst_duration_mean: CCTE's Neural Acute Assay for Mean Burst Duration, Shafer Lab (AID 2284014).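 Also: hits are decreases in mean burst duration relative to DMSO controls.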 The gist of the method: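 Acute exposure of mature rat cortical networks (DIV 13 or 15) grown on microelectrode arrays to 0.03-40 uM compound. Mean burst duration compared with the 40-min pre-dose baseline over a 40-min post-dose recording at 37 C.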
The nature of assay [7]: CCTE_Shafer_MEA_acute_per_burst_spike_number_mean: CCTE's Neural Acute Assay for Average Number of Spikes Per Burst, Shafer Lab (AID 2284015).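 Also: hits are decreases in mean spikes per burst versus baseline.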 The essentials:
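Percent change in mean spikes per single-electrode burst is compared between a 40 min baseline and a 40 min recording with compound (0.03-40 uM). Cultures were rat cortical neurons on MEA plates at DIV 13 or 15, recorded at 37 C, with DMSO as the negative control.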

The nature of assay [8]: CCTE_Shafer_MEA_acute_interburst_interval_mean: CCTE's Neural Acute Assay for Mean Interburst Interval, Shafer Lab (AID 2284016).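 Also: percent change of mean interburst interval versus each well's own pre-dose baseline; curves fitted for decrease in interburst interval relative to DMSO.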 The essentials: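 Percent change in mean single-electrode interburst interval was calculated per well from 40 min recordings before and after compound (0.03-40 uM). Recordings were made at 37 C on rat cortical cultures at DIV 13 or 15, with spikes detected at 8x rms threshold.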

Assay [9] is described as follows: CCTE_Shafer_MEA_acute_burst_percentage_mean: CCTE's Neural Acute Assay for Percentage of Spikes in a Burst, Shafer Lab (AID 2284017).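 As to AC50: curve fitted for loss of signal so potency reflects decreased burst percentage.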 The essentials:
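Well-level mean burst percentage from a 40-min recording after compound (0.03-40 uM) expressed as percent change from a 40-min baseline at 37C. Cultures: primary rat cortical neurons on MEA, dosed on DIV 13 or 15; fitted downward relative to DMSO.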

Assay [10] in a line: CCTE_Simmons_MITO_viability: CellTiter-Glo Viability Assessment for CCTE's HepG2 Seahorse XF Respirometric Screening Assay [post-hoc], Simmons Lab (AID 2284007; active = hit-call score of the fitted dose curve at least 0.9, where 1 is the maximum;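 as to AC50: cells exposed to chemical for 90 min before the ATP read; actives lower ATP signal relative to DMSO baseline meaning reduced viability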). The essentials: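 Luciferase-coupled ATP luminescence, single endpoint. HepG2, post-respirometry. Compound 125 nM–100 uM final, 7 conc., 90 min. n=3 biological, technical singles. DMSO vehicle/baseline; dichlone 10 nM–100 uM, 8 conc., as positive control.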
For orientation: In ATP-based viability assays light output follows the ATP content of the culture.

Results filed as inconclusive are left out. The source made the active and inactive calls. The calls were made as follows, unless noted: active = hit-call score of the fitted dose curve at least 0.9, where 1 is the maximum; inactive = score below 0.9.

The term AC50 denotes the midpoint of the concentration-response curve, whichever way the signal moves. As to `CCOc1cc(C(C)(C)C)ccc1C1COC(c2c(F)cccc2F)=N1` (stereo unspecified), the AC50 in [1] was 3.32 µM (active); in assay [2] it was 3.32 µM (active); in [5] it was 3.12 µM (active); in assay [9] it was 20 µM (active). Besides, the result in assay [3], in [4], in assay [6], in assay [7] and in [8] was inactive.
`COP(=S)(OC)SCn1nnc2ccccc2c1=O`: the call in assay [1], in assay [2], in assay [3], in assay [4], in [5] and in assay [6] was inactive. Moreover, the compound was called inactive in [7], in assay [8] and in assay [9].
As for `N#Cc1c[nH]cc1-c1cccc2c1OC(F)(F)O2`, the outcome in [10], in assay [3], in [4], in assay [5], in assay [6] and in assay [8] was inactive. Also, the AC50 in [1] is 4.28 µM (active); in assay [2], 4.27 µM (active); in [7] it was 20 µM (active); in assay [9], 20 µM (active).
Regarding `CC(C)(C)C(=O)C(Oc1ccc(Cl)cc1)n1cncn1` (stereo unspecified), the compound was called inactive in assay [10], in [3] and in [4].
Regarding `Cc1ccc(N=CN(C)C=Nc2ccc(C)cc2C)c(C)c1`, the half-maximal activity concentration (AC50) in assay [1] is 0.126 µM (active); in assay [2], 0.125 µM (active); in assay [6], 4.21 µM (active); in [7], 0.308 µM (active); in assay [8], 0.16 µM (active). The result in assay [3], in assay [4], in [5] and in assay [9] was inactive.
As to `CCOP(=S)(OCC)Oc1nc(Cl)n(C(C)C)n1`, the compound was called inactive in [10], in assay [3] and in assay [4].
As for `CC1(C)CCC(=Cc2ccc(Cl)cc2)C1(O)Cn1cncn1` (stereo unspecified), the compound was called inactive in assay [1], in assay [2], in [3], in [4], in [5] and in assay [6]. The compound was classed as inactive in assay [7], in [8] and in [9].
As to `N#CN=C1SCCN1Cc1ccc(Cl)nc1`, the call in assay [1], in assay [2], in [3], in assay [4], in [5] and in [6] was inactive. Also, the compound was called inactive in [7], in [8] and in assay [9].
In the case of `CCN(CC)C(=O)C(C)Oc1cccc2ccccc12` (stereo unspecified), the AC50 in assay [10] is 50 µM (active). Besides, the outcome in [3] and in assay [4] was inactive.
As to `CC1(C)C(C=C(Cl)Cl)C1C(=O)OC(C#N)c1cccc(Oc2ccccc2)c1` (stereo unspecified), the compound was classed as inactive in [10], in [1], in assay [2], in assay [3], in assay [4] and in assay [5]. Further, the result in assay [6] and in assay [7] was inactive. Besides, the AC50 in [8] was 4.16 µM (active); in assay [9], 1.57 µM (active).
As for `Nc1c(Cl)c(F)nc(OCC(=O)O)c1Cl`, the outcome in [1], in [2], in [3], in assay [4], in [5] and in [6] was inactive. For the same compound, the compound was called inactive in assay [7], in assay [8] and in assay [9].
For `CCN(CC)c1nc(C)cc(OP(=S)(OC)OC)n1`, the compound was classed as inactive in assay [10], in assay [3] and in assay [4].
Turning to `CN/C(=N\[N+](=O)[O-])NCc1cnc(Cl)s1`, the result in [1], in assay [2], in assay [3], in assay [4], in [5] and in [6] was inactive. The compound was classed as inactive in assay [7], in assay [8] and in assay [9].
`CC(C)=CC1C(C(=O)OCc2coc(Cc3ccccc3)c2)C1(C)C` (stereo unspecified): the call in [1], in [2], in assay [3], in assay [4], in [5] and in assay [6] was inactive. Besides, in [7], the call was inactive. For the same compound, the concentration at half-maximal activity (AC50) was 31.2 µM (active) in [8] and 15 µM (active) in assay [9].
As for `CCCCC(O)(Cn1cncn1)c1ccc(Cl)cc1Cl` (stereo unspecified), the AC50 in assay [10] was 10.1 µM (active). In addition, the outcome in assay [1], in assay [2], in [3], in assay [4], in [5] and in assay [6] was inactive. Besides, the compound was classed as inactive in assay [7], in [8] and in [9].
For `Cc1c(COC(=O)[C@@H]2[C@H](/C=C(\Cl)C(F)(F)F)C2(C)C)cccc1-c1ccccc1`, the compound was classed as inactive in [10], in assay [1], in assay [2], in [3], in assay [4] and in assay [5]. The outcome in assay [7] and in assay [8] was inactive. Moreover, the half-maximal activity concentration (AC50) in assay [6] was 1.47 µM (active); in assay [9], 0.756 µM (active).
Turning to `CCOc1nc(F)cc2nc(S(=O)(=O)Nc3c(Cl)cccc3Cl)nn12`, the compound was classed as inactive in assay [1], in assay [2], in assay [3], in assay [4], in assay [5] and in [6]. Further, the outcome in assay [7], in [8] and in assay [9] was inactive.
On to `CCCC(=NOCC)C1=C(O)CC(CC(C)SCC)CC1=O` (stereo unspecified), for which the AC50 in assay [1] is 11.1 µM (active); in assay [2], 11.1 µM (active); in [6] it was 31 µM (active); in assay [7], 29.1 µM (active); in assay [9] it was 27.7 µM (active). The result in [3], in assay [4], in [5] and in assay [8] was inactive.
For the compound `CCOP(=O)(OCC)Oc1nc(Cl)c(Cl)cc1Cl`, the AC50 in [10] was 10.7 µM (active); in assay [1] it was 3.95 µM (active); in assay [2] it was 3.95 µM (active); in assay [6], 0.00298 µM (active); in [7], 0.00298 µM (active); in assay [9] it was 34.9 µM (active). Besides, the outcome in assay [3], in assay [4], in [5] and in [8] was inactive.
Regarding `Cc1nc(N(C)C)nc(OC(=O)N(C)C)c1C`, the call in [1], in assay [2], in assay [3], in assay [4], in assay [5] and in assay [6] was inactive. For the same compound, the call in assay [7], in assay [8] and in assay [9] was inactive.
